# Data reported in PubChem BioAssay AID2283193 (EPA ToxCast).
# Inconclusive results are not listed. The source made the active and inactive calls. Rule for the calls: active = hit-call score of the fitted dose curve at least 0.9, where 1 is the maximum; inconclusive = response in the unintended direction; inactive = score below 0.9.
# Target: human Protein Kinase C, zeta (PKCz), PRKCZ (gene 5590) (UniProt Q05513)
# Test: NVS_ENZ_hPKCz: NovaScreen (NVS) Enzymatic Assay for human Protein Kinase C, zeta (PKCz)
# Experimental: NVS_ENZ_hPKCz is a biochemical, single-readout assay that uses extracted gene-proteins in a cell-free assay. Measurements were taken 1 hour after chemical dosing in a 384-well plate.NVS_ENZ_hPKCz is one of one assay component(s) measured or calculated from the NVS_ENZ_hPKCz assay. It is designed to make measurements of enzyme activity, a form of enzyme reporter, as detected with fluorescence intensity signals by Fluorescence and electrophoretic mobility shift technology.Data from the assay component NVS_ENZ_hPKCz was analyzed into 1 assay endpoint. This assay endpoint, NVS_ENZ_hPKCz, was analyzed in the positive analysis fitting direction relative to DMSO as the negative control and baseline of activity. Using a type of enzyme reporter, loss-of-signal activity can be used to understand changes in the enzymatic activity as they relate to the gene PRKCZ. Furthermore, this assay endpoint can be referred to as a primary readout, because this assay has produced multiple assay endpoints where this one serves a enzymatic activity function. To generalize the intended target to other relatable targets, this assay endpoint is annotated to the kinase intended target family, where the subfamily is serine/threonine kinase. […]
# Sequence of human Protein Kinase C, zeta (PKCz), PRKCZ (gene 5590) (Q05513 whole entry, looked up): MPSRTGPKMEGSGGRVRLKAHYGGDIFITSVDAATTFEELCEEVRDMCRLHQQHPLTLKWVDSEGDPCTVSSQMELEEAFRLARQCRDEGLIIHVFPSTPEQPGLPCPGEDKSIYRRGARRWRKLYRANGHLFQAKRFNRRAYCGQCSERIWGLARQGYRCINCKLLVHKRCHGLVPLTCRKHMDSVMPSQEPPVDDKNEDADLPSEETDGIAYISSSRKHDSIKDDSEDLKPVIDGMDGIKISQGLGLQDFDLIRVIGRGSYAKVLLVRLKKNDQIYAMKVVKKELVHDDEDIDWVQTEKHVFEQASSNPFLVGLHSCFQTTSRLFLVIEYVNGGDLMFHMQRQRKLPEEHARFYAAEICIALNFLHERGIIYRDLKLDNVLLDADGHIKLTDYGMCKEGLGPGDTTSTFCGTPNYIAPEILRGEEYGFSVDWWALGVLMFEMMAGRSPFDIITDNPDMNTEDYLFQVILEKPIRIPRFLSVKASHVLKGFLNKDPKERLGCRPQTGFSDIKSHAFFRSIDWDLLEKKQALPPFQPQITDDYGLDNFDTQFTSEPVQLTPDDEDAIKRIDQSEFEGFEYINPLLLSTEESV
structure (smiles),measurement,value
CCCCC(CC)COC(=O)c1ccccc1C(=O)O (stereo unspecified),outcome,inactive
